Data as given in PubChem BioAssay (NCATS).
Results filed as inconclusive are left out. Where a call stands in place of a potency, no number is given. Activity calls are given as the source filed them. Calls come from the whole dose curve; as a rule, active = well fitted inhibition curve with a large enough effect; inconclusive = small, poorly fitted or top-dose-only effect; inactive = no such curve, though single readings can be large or run the other way.

Biological target: Retinaldehyde dehydrogenase 3 (Homo sapiens) (UniProt P47895)
Assay: qHTS for Inhibitors of the Aldehyde Dehydrogenase Family (ALDH1A3) Primary screen (AID 2061315)
Conditions: ALDH inhibition qHTS; series mostly up to 56 µM

SMILES | Potency
CCc1ccc(NC(=O)c2[nH]c(C)c(C(C)=O)c2C)cc1S(=O)(=O)Nc1ccc(C#N)cc1 | inactive
Cc1cc(NS(=O)(=O)C2CCN(C(=O)Cc3ccc(Cl)c(Cl)c3)CC2)no1 | inactive
Cc1ccc(S(=O)(=O)Nc2ccccc2CNc2nc(-c3ccccc3)cs2)cc1 | inactive
O=C1CCCC2=C1C1(CCCC1)N=C(Nc1nc3cc(Cl)ccc3o1)N2 | inactive
Cc1ccc(-c2cc(C(=O)Nc3ncco3)c3ccccc3n2)cc1C | inactive
COC(=O)c1ccc(-c2c(NC(C)=O)sc3c2CCNC3)cc1 | inactive
Cc1cc(F)ccc1S(=O)(=O)Nc1cnccc1C(=O)Nc1nc(-c2ccccc2)cs1 | inactive
COc1cc(F)c(S(=O)(=O)N2CCN(S(=O)(=O)c3ccco3)CC2)c(F)c1 | inactive
Cc1ccccc1CSc1nc2ncc(Br)cc2[nH]1 | inactive
Cc1ccc(-c2csc3ncnc(Sc4nnnn4C)c23)cc1 | inactive
COc1cccc(NC(=S)N2CCN(c3ccc(C(F)(F)F)cc3[N+](=O)[O-])CC2)n1 | inactive
COc1ccnc(NC(=S)N2CCN(c3ccc4ccccc4n3)CC2)c1 | inactive
O=S(=O)(c1ccc2c(c1)OCCO2)N1CCN(S(=O)(=O)c2cccs2)CC1 | inactive
CC(C)CCC[C@@H](C)[C@H]1CC[C@H]2[C@@H]3CC=C4C[C@@H](OC(=O)NCCN(C)C)CC[C@]4(C)[C@H]3CC[C@]12C | inactive
Cc1ccc(S(=O)(=O)Nc2cc(C)ccc2C(=O)Nc2nc(-c3ccccc3)cs2)cc1 | inactive
Cc1nnc(-c2cnn(C)c2N)n1CCCc1ccccc1 | inactive
Cc1nc(NCc2ccccc2)c2nc(-c3ccccc3)n(CCN3CCCCC3)c2n1 | inactive
C=C1C[C@]23C[C@H]1CC[C@H]2C1=C[C@H]2OC(=O)[C@@](C)([C@H]1[C@@H]3C(=O)O)[C@H]2O | inactive
CCOC(=O)C1CCN(C(=O)C2(NC(=O)Nc3ccc(F)cc3F)CCCCC2)CC1 | inactive
FC(F)(F)c1ccc(-c2nc(NCc3ccc(-c4ccnc(C(F)(F)F)c4)cc3)c3ccccc3n2)cc1 | inactive

SMILES | Potency
COc1cccc(C2c3c(ncn(-c4cccc(OC)c4)c3=N)Oc3ccc4ccccc4c32)c1 (stereo not given) | inactive
COc1ccc(-c2nnc3n2N=C(c2cc(OC)ccc2OC)CS3)c(OC)c1 | inactive
CN(C)c1oc(-c2cccc3ccccc23)nc1C#N | inactive
Cc1ccc(CNc2nc(-c3ccccc3C(F)(F)F)nc3ccccc23)s1 | inactive
C[C@H](N)C(=O)Nc1ccc(Cl)cc1C(=O)c1ccc[nH]1 | inactive
Fc1ccc(-c2ccc(Nc3nc(-c4ccncc4)nc4ccccc34)cc2F)cc1 | inactive
C=C1C[C@]23C[C@@]1(O)CC[C@H]2[C@@]12C=C[C@H](O)[C@@](C)(C(=O)O1)[C@H]2[C@@H]3C(=O)O | inactive
O=C(OCC#CCSc1nnc(-c2cccc(F)c2)o1)c1ccc(F)cc1 | inactive
CCc1ccccc1-c1nc(NCc2ccc(-c3cccnc3)cc2)c2ccccc2n1 | inactive
Cc1cc(C)n2ncc(C(=O)Nc3ccc(C(C)(C)C)cc3)c2n1 | inactive
O=S1(=O)N=C(Oc2ccc(-c3ccccc3)cc2)c2ccccc21 | inactive
N[C@@H](Cc1ccccc1)C(=O)Nc1ccc(Cl)cc1C(=O)c1ccc[nH]1 | inactive
O=C1CCc2cc(S(=O)(=O)Nc3cccc(C(F)(F)F)c3)ccc2N1 | inactive
Cn1c(=O)c2c(nc(CN3CCN(C(=O)C4CC4)CC3)n2Cc2ccccc2Cl)n(C)c1=O | inactive
Cc1cc(N[S+](=O)([O-])c2cc3c(cc2Cl)CCC(=O)N3)ccc1Br | inactive
O=C(Nc1ccc2ccccc2c1)Nc1nnc(-c2ccc(Cl)cc2Cl)s1 | inactive
N#Cc1c(Cl)cccc1Oc1ccc([S+](=O)([O-])N2CCN([S+](=O)([O-])c3c(F)cccc3F)CC2)cc1 | inactive
C=C[C@H](/C=C\c1ccc(O)cc1)c1ccc(O)cc1 | inactive
O=C(CSc1ccccc1)Nc1nnc(COc2ccc(Cl)cc2)s1 | inactive
COc1cc(O)c(C(CC(=O)N2CCCCC2)c2ccc3c(c2)OCO3)c(OC)c1 (stereo not given) | inactive
